Experimental findings from PubChem BioAssay (Tox21) are described below.

Records with an inconclusive call do not appear. The source made the active and inactive calls. Unless noted, the call rests on the fitted dose curve; in most records, active means well fitted curve in the direction sought with a large enough effect in the repeat runs; inconclusive means weak or mixed curves; inactive means no such curve, though single readings can be large; an effect the other way counts as inactive or inconclusive.

Assay [1] in a line: qHTS assay for small molecule agonists of the p53 signaling pathway (AID 651631; calls by dose curve; further: nearly all actives have a fitted effect of over 15% in size). The gist of the method: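 Read-out is beta-lactamase FRET fluorescence measured 2 h after substrate addition at room temperature, in HCT-116 cells with a p53 response element-driven reporter exposed to compounds for 16 h at 37 °C.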
A general note: Quantitative high-throughput screening tests each substance at several concentrations.

Assay [2] can be described thus: qHTS assay for small molecules that induce genotoxicity in human embryonic kidney cells expressing luciferase-tagged ATAD5 (AID 651632). Further: nearly all actives have a fitted effect of over 15% in size. The gist of the method:
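Quantitative HTS in HEK293T expressing luciferase-tagged ATAD5, whose levels rise upon DNA damage. Exposure ran 16 hr at 37C and 5% CO2, with luminescence read 30 min after Amplite addition at room temperature.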

Assay [3] can be described thus: qHTS assay for small molecule agonists of the p53 signaling pathway - cell viability (AID 651633; calls by dose curve;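 further: p53RE-bla HCT reporter cells with a stable beta-lactamase p53 reporter; series mostly up to about 83 µM; nearly all actives have a fitted effect of over 30% in size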). The gist of the method: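 Viability counter-read: CellTiter-Glo luminescence (30 min, room temperature) in the same p53RE-bla plates. These plates had been exposed to compounds for 16 h at 37 C.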
Assay [4] is described as follows: qHTS assay for small molecules that induce genotoxicity in human embryonic kidney cells expressing luciferase-tagged ATAD5 - cell viability (AID 651634; calls by dose curve; further: nearly all actives have a fitted effect of over 25% in size). The gist of the method: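 After 15.5 hr incubation with compound at 37C, 5% CO2, HEK293T ATAD5-luciferase cells received CellTiter-Fluor reagent; fluorescence intensity was quantified following 30 min at 37C.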

Assay [5] is described as follows: qHTS assay for small molecule disruptors of the mitochondrial membrane potential - cell viability (AID 720634; calls by dose curve;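 further: human HepG2 liver cancer cells; series mostly up to about 83 µM; nearly all actives have a fitted effect of over 20% in size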). The gist of the method: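 ATP-based luminescent viability readout (CellTiter-Glo, 30 min, room temperature) in HepG2 cells multiplexed with the m-MPI membrane potential dye; compound exposure lasted 1 hr at 37 C.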
Assay [6] is described as follows: qHTS assay for small molecule disruptors of the mitochondrial membrane potential (AID 720635). Further: potency means the concentration at half of the fitted maximal effect. The gist of the method: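 Mitochondrial membrane potential tracked with Mito-MPS dye, red aggregates (ex 540/em 590 nm) against green monomers (ex 490/em 535 nm). Compound treatment 1 hr at 37C, dye 30 min in HepG2.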
A short description of assay [7]: qHTS assay to test for compound auto fluorescence at 590 nm (red) in HepG2 cells (AID 720674). The gist of the method:
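We screened compounds on adherent HepG2 cells, incubating them for an hour at 37 C in 5% CO2 before reading emission at 590 nm under 540 nm excitation; values reflect equivalence to Rose Bengal sodium fluorescence.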

Assay [8] can be described thus: qHTS assay to test for compound auto fluorescence at 535 nm (green) in HepG2 cells (AID 720675).
Assay [9] is described as follows: qHTS assay to test for compound auto fluorescence at 460 nm (blue) in HEK293 cells (AID 720678). The gist of the method:
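After cell attachment (4-5 hr, 37C), compounds were pinned onto HEK293 monolayers in 10% dialyzed FBS medium. The blue channel (405/460 nm) was read following overnight culture. Equivalency was calculated against triamterene.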

Assay [10] can be described thus: qHTS assay to test for compound auto fluorescence at 590 nm (red) in HEK293 cells (AID 720679). The gist of the method:
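Plates of HEK293 cells (10% dialyzed FBS) are treated with 23 nL compound or DMSO vehicle after a 4-5 hr attachment period, incubated overnight at 37C, and read for red fluorescence at 540/590nm.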

The nature of assay [11]: qHTS assay to test for compound auto fluorescence at 535 nm (green) in HEK293 cells (AID 720680).
Assay [12] in a line: qHTS assay to test for compound auto fluorescence at 460 nm (blue) in HEK293 cell free culture (AID 720681). The gist of the method: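 Blue fluorescence (Ex 405/Em 460 nm, triamterene-equivalent) was read immediately after pin transfer of compound or DMSO into medium (DMEM, 10% FBS) without cells.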
Assay [13] is described as follows: qHTS assay to test for compound auto fluorescence at 535 nm (green) in HEK293 cell free culture (AID 720682). The gist of the method: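 Fluorescein serves as the green reference fluorophore; each compound's intrinsic emission at 535 nm (excitation 485 nm) is reported as an equivalent amount of that dye, measured in serum-containing DMEM without cells.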
A short description of assay [14]: qHTS assay to test for compound auto fluorescence at 590 nm (red) in HEK293 cell free culture (AID 720683). The gist of the method:
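Red-channel autofluorescence of compounds in culture medium (DMEM, 10% FBS), no cells, measured at 540/590 nm. Rose Bengal sodium is the reference fluorophore for equivalence.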

The nature of assay [15]: qHTS assay to test for compound auto fluorescence at 590 nm (red) in HepG2 cell free culture (AID 720684). The gist of the method: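 Cell-free; medium MEM + 10% FBS; compound or DMSO added by pintool; read Ex 540/Em 590 nm; Rose Bengal sodium as red reference fluorophore.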
Assay [16] is described as follows: qHTS assay to test for compound auto fluorescence at 460 nm (blue) in HepG2 cell free culture (AID 720685). The gist of the method:
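Cell-free plates of MEM plus 10% FBS received 23 nL compound or DMSO vehicle; blue-channel (405/460 nm) intensity scored against triamterene as reference fluorophore.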

A short description of assay [17]: qHTS assay to test for compound auto fluorescence at 460 nm (blue) in HepG2 cells (AID 720687). The gist of the method: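 Blue-channel autofluorescence (Ex/Em 405/460 nm, triamterene-equivalent) was measured after 1 hr compound exposure at 37 C, 5% CO2. Cells were HepG2, plated overnight at 37 C in MEM plus 10% FBS.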
Assay [18] deals with Glucocorticoid receptor (Homo sapiens) (UniProt P04150). Nature of the assay: qHTS assay to identify small molecule agonists of the glucocorticoid receptor (GR) signaling pathway (AID 720691; active means well fitted activation curve with a large enough effect in the signal ratio in the repeat runs, not every such curve was filed as active; the % refers to the signal ratio). The gist of the method:
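Cells: GR-bla HeLa, endogenous GR with stably integrated GRE-beta-lactamase reporter. Treatment 18 h, 37 C, compounds delivered in DMSO. Detection via LiveBLAzer B/G FRET substrate, 2 h RT, fluorescence intensity.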

Assay [19] shares this target. Put plainly: qHTS assay to identify small molecule antagonists of the glucocorticoid receptor (GR) signaling pathway (AID 720692; active means well fitted inhibition curve with a large enough effect in the signal ratio in the repeat runs, not every such curve was filed as active; the % refers to the signal ratio). The gist of the method:
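Quantitative HTS in antagonist format: HeLa cells expressing endogenous GR and a stably integrated GRE-bla reporter, stimulated with 5 nM dexamethasone (final) alongside test compounds for 18 h.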

A short description of assay [20]: qHTS assay to test for compound auto fluorescence at 535 nm (green) in HepG2 cell free culture (AID 720686).

Chain of Glucocorticoid receptor (Homo sapiens) (P04150 whole entry, looked up): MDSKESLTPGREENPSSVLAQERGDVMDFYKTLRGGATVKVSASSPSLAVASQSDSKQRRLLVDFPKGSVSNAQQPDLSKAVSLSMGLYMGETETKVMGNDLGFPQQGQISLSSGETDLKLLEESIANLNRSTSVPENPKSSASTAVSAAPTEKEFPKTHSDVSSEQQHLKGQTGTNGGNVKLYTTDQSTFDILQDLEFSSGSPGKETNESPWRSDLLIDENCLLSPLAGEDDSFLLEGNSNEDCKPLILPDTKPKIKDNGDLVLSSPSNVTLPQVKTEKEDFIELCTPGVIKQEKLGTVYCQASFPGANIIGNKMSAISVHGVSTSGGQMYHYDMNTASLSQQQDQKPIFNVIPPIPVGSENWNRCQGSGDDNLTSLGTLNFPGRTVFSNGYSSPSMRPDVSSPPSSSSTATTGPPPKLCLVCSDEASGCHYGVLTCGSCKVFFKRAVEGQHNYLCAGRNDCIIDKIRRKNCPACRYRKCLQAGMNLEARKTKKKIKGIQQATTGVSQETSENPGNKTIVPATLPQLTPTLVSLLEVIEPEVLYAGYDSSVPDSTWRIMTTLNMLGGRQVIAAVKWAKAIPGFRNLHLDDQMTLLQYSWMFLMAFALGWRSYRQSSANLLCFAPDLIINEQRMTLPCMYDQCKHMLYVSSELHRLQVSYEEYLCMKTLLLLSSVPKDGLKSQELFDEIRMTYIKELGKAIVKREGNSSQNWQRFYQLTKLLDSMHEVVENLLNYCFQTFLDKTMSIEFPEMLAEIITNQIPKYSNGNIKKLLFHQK

Consider `CN1CC[C@]23c4c5ccc(O)c4O[C@H]2[C@@H](O)CC[C@H]3[C@H]1C5`, for which the Potency result in assay [1], in assay [2], in assay [3], in assay [4], in assay [5] and in [6] was “inactive” throughout. The Potency result in assay [18] and in [19] was “inactive” throughout. Moreover, the result in assay [7], in assay [8], in [9], in assay [10], in [11] and in assay [12] was inactive. The result in [13], in [14], in [15], in assay [16] and in assay [17] was inactive.

For `Oc1cccc(Cl)c1`, the Potency entry in [1], in [2], in assay [3], in assay [4], in [5] and in assay [18] was “inactive” throughout. In assay [19], the Potency result is “inactive”. Besides, the Potency in assay [6] is 53.8 µM (active). For the same compound, the outcome in [7], in [8], in assay [9], in assay [10], in assay [11] and in assay [12] was inactive. In addition, the outcome in [13], in assay [14], in [15], in assay [16], in [20] and in assay [17] was inactive.

Turning to `O=C(NCNC(=O)NC1C(=O)NC(=O)N1CO)NC1C(=O)NC(=O)N1CO` (stereo unspecified), the Potency result in assay [1], in assay [2], in [3], in assay [4], in assay [5] and in assay [6] was “inactive” in each case. Further, the Potency entry in assay [18] and in assay [19] was “inactive” throughout. Besides, the compound was called inactive in [7], in assay [8], in [9], in assay [10], in [11] and in [13]. Moreover, the outcome in [14], in assay [15], in [16], in assay [20] and in assay [17] was inactive.

With `CN(C)N`, the Potency result in assay [1], in assay [2], in assay [3], in [4], in assay [5] and in assay [6] was “inactive” throughout. The Potency entry in [18] and in [19] was “inactive” each time. In addition, the result in [7], in assay [8], in assay [10], in [11], in assay [12] and in assay [13] was inactive. Moreover, the call in assay [14], in [15], in assay [16], in assay [20] and in assay [17] was inactive.

In the case of `CN(C)C(=O)Nc1cccc(OC(=O)NC(C)(C)C)c1`, the Potency result in [1], in assay [2], in assay [3], in [4], in assay [5] and in [6] was “inactive” each time. In addition, the Potency result in assay [18] and in assay [19] was “inactive” each time. Also, the result in [7], in assay [8], in [10], in [11], in assay [12] and in assay [13] was inactive. For the same compound, the call in assay [14], in [15], in assay [16] and in [17] was inactive.

For the compound `C=C(Cl)Cl`, the Potency entry in [1], in [2], in assay [3], in [4], in assay [5] and in assay [6] was “inactive” throughout. Further, the Potency result in assay [18] and in [19] was “inactive” in each case. The call in assay [7], in assay [8], in assay [9], in assay [10], in assay [11] and in [12] was inactive. Further, the compound was classed as inactive in [13], in [14], in [15], in assay [16], in assay [20] and in assay [17].

In the case of `CCCC1CCCCN1` (stereo unspecified), the Potency entry in assay [1], in assay [2], in assay [3], in [4], in assay [5] and in assay [6] was “inactive” in each case. The compound was called inactive in [7], in [8], in [10], in assay [11], in assay [12] and in [13]. Moreover, the compound was classed as inactive in [14], in [15], in assay [16] and in [17].
